High-throughput results deposited in PubChem BioAssay by National Center for Advancing Translational Sciences (NCATS).
A selection: hits, their analogues and other compounds. The true share with any hit is near 11%.
FLuc inh = blocks purified firefly luciferase enzyme activity. P08659. purified P. pyralis luciferase, luminescence, biochemical. Potency, µM (top dose mostly 115 µM), actives largely listed as inhibitors. 76,000 compounds, 2.5% hits; also: nearly all actives have a fitted effect of over 65% in size
Target sequence (P08659 whole entry, looked up): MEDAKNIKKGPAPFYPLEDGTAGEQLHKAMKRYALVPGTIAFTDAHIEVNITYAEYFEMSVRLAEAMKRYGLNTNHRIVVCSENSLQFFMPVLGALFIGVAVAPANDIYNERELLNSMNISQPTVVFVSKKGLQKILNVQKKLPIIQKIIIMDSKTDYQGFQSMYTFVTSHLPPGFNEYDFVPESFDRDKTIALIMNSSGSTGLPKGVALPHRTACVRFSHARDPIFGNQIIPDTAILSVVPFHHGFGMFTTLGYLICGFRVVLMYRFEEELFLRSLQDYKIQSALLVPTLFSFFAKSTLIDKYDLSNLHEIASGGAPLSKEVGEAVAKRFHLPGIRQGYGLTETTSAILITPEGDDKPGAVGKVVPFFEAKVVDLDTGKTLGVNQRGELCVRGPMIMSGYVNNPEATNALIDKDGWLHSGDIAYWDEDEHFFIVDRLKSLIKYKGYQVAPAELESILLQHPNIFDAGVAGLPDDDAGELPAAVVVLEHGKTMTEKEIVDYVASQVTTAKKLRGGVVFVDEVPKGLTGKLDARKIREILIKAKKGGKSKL
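Luminescence read by CCD imaging after purified firefly luciferase (10nM final) was added to substrate buffer holding 10uM D-luciferin and 10uM ATP, pH 7.5, pre-dosed with compound.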
3T3 cytotox = kills NIH 3T3 cells; NIH 3T3 viability, CellTiter-Glo ATP luminescence, 48-72 h; 94,000 compounds, 4.3% hits; Potency, µM (titrated, usually from 96.7 µM), without a hit: at the highest dose activity change, negative = cytotoxicity, hits mostly inhibitors; also: nearly all actives have a fitted effect of over 55% in size
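NIH 3T3 cells at 400 cells/well received 23 nL of compound by pintool and were incubated 48 or 72 h at 37 °C. Viability was read as ATP-coupled CellTiter-Glo luminescence.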
HEK293 tox = HEK 293 cell cytotoxicity; HEK 293 viability, ATP luminescence (CellTiter-Glo), 48-72 h; Potency, µM (titrated, usually from 115 µM), for the others: at the top dose activity change, negative = cytotoxicity, usual class: inhibitors; 94,000 compounds, 6.6% hits; AID 1345083; also: nearly all actives have a fitted effect of over 60% in size
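HEK 293 cells seeded at 250 cells/well were exposed to compound for 48 or 72 hr at 37 degree Celsius. Viability taken as ATP content by CellTiter-Glo luminescence.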
NPR1 antag = blocks ANP-stimulated signaling of human Npr1 receptor | HEK293 hNpr1 GloSensor cGMP, ANP-stimulated luminescence | Potency, µM (top dose mostly 46.3 µM), for inactives: top-dose activity change, negative = inhibition, hits mostly inhibitors | P16066 | AID 1347048 | 76,000 compounds, 1.6% hits; calls by dose curve; also: nearly all actives have a fitted effect of over 60% in size
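HEK293 cells stably expressing human Npr1 and cGMP GloSensor pGS-40F, loaded 2 h with 2% GloSensor reagent, given compound 30 min at room temperature. Luminescence read before and 20 min after 0.1 nM hNppA.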
* marks the source's active call; other numbers are inactive results; i = inactive; ? = inconclusive; · = not tested or not shown; ! = a repeat was not active; [ ] = remark or other dose. Unless noted, calls follow the shape of the dose curve; as a rule, active = well fitted curve in the direction sought with a large enough effect; inconclusive = small, poorly fitted or top-dose-only effect, or another doubt; inactive = no such curve, though single readings can be large; an effect the other way counts as inactive or inconclusive. % is scaled to controls: 0 for no effect and ±100 for the full control effect; potency is read from the fitted curve at half-maximal effect.

SMILES	FLuc inh	3T3 cytotox	HEK293 tox	NPR1 antag
COCCOCC(=O)N1CCCCCCNC(=O)[C@@H]2C[C@@H](c3nc(Cc4ccccc4)no3)C[C@@H]21	i	-14%	i	-1%
CCOc1ccccc1CN1CCC2(CCN(C(=O)N(C)C)CC2)Oc2ccccc21	i	?	?	-8%
CCOC(=O)C(Cc1cccc(N2CCN([S+](=O)([O-])c3c(Cl)cccc3Cl)CC2)c1)OC (stereo not given)	·	?	20µM*	·
COc1ccc(Cn2c3c(c(=O)n2Cc2ccccc2)CCN(C(=O)C2CCOCC2)C3)cc1	i	25µM*	i	4%
CN(CCC(O)c1ccccc1)c1nccc(-c2cccnc2)n1 (stereo not given)	i	?	32µM*	4%
O=C(C1CCC1)N1CCC(Oc2cccc(F)c2)C1 (stereo not given)	i	-1%	-3%	3%
O=C(Nc1ccc(F)cc1)[C@@H]1C[C@@H](c2ccc(F)cc2)N([S+](=O)([O-])c2cccnc2)C1	i	?	?	-2%
COc1ccc(CNC(=O)[C@@H]2Cc3c[nH]c4cccc(c34)[C@H](CC(C)C)N2)cc1	i	45µM*	79µM*	-12%[70.6 µM]
CC(C)c1cccc(NC(=O)c2cc3n(n2)CC(c2ccc(Cl)cc2)OC3)c1 (stereo not given)	i	-29%	?	-3%
Cc1ccc(-c2cc(N3CCCN(C(=O)c4ccccc4C)CC3)n[nH]2)cc1C	i	40µM*	32µM*	?
CCc1nc2c(c(-c3ccc(Cl)cc3)n1)CN(Cc1cccc3ccccc13)CC2	i	32µM*	79µM*	0%
O=C(NCc1ccc(F)cc1)C1=NOC2CN(C(=O)C3CC3)CC12 (stereo not given)	·	4%	i	·
COCCCNC(=O)c1cn2cc(-c3cccc(OC)c3)sc2n1	·	?	79µM*	·
O=C(NCc1ccncc1)c1cc(C2CC2)nc2c1c(C1CCCN1)nn2-c1ccccc1 (stereo not given)	·	20µM*	45µM*	·
c1csc(-c2nc3nccc(-c4ccsc4)n3n2)c1	i	?	?	1%
O=C(CN1C(=O)C(c2ccccc2)=NC12CCCCC2)NCc1ccccc1	i	?	45µM*	0%
COCCCNC(=O)CN1C(=O)COc2ccc(C(=O)COc3ccc(OC)cc3)cc21	i	-15%	-11%	0%
CNC(=O)CCn1ncc2cc(OCc3ccccc3-c3ccc(OC)cc3)ccc21	i	89µM*	100µM*	-1%[70.6 µM]
O=C(Cc1ccc(Cl)cc1)NCCNC(=O)c1cccc(-c2ccc(C(F)(F)F)cc2)c1	·	35µM*	?	·
Fc1ccc2oc([C@H]3CCN(Cc4ccc(F)c(F)c4)C3)nc2c1	i	-26%[138 µM]	?	2%[70.6 µM]
CC(C)CCN1CCOc2cc(C(=O)Nc3cccnc3)ccc2C1	i	-13%[138 µM]	112µM*	-4%[70.6 µM]
O=C(NC1CCCC1)c1ccc2nnc(C3CCOCC3)n2c1	·	-27%[138 µM]	2%[172 µM]	·
Cc1ccc(NC(=O)c2ccc3c(c2)N(C)C2CCCCCN2C3=O)cc1C (stereo not given)	?	?	45µM*	?
COc1ccc(F)cc1-c1ccc(CN2CCC(NC(=O)c3ccc(NC(C)=O)cc3)C2)cc1 (stereo not given)	·	20µM*	?	·
COc1ccc(OC)c(S(=O)(=O)N2CCc3nc(-c4ccccc4)[nH]c3C2)c1	·	-21%	?	·
SMILES	FLuc inh	3T3 cytotox	HEK293 tox	NPR1 antag
COc1ccc(Cl)cc1-c1ccc2c(c1)C(=O)N1CCN(C(=O)C3CCCCC3)C[C@@H]1C(=O)N2	i	45µM*	?	2%
Cc1ccsc1CN1CC(N2CC(C(=O)NCc3ccccc3)CC2=O)C1 (stereo not given)	·	-12%	0%	·
Cc1cc(N2CCC(NCc3nc[nH]c3C)CC2)nc(-c2ccccc2O)n1	i	35µM*	?	-2%
O=C(c1nccc2ccccc12)N1CCc2c(nc(-c3ccccc3)[nH]c2=O)C1	i	?	25µM*	-4%
CCn1c(C2CCN(S(=O)(=O)c3ccc(C)cc3)CC2)nn(C)c1=O	·	-29%	-7%	·
COc1ccc(C(=O)NC2CCN(Cc3ccc(-c4cc(F)ccc4OC)cc3)C2)cc1 (stereo not given)	·	18µM*	22µM*	·
CC1(CCCCc2ccccc2)COc2ccc(C(=O)NCc3ccncc3)cc2N1 (stereo not given)	i	?	89µM*	?
CN(C)C(=O)c1nc(-c2ccc(Cl)cc2)c2ccccn12	?	?	100µM*	7%[70.6 µM]
Cc1ccc(C(=O)NCCn2ccn3nc(-c4ccc(C)cc4C)cc3c2=O)cc1	?	-7%	i	4%
CCOc1cc(=O)n2c(c1C(=O)Nc1cc(Cl)ccc1OC)CCCC2	i	?	-61%	0%
CCN1c2cc(C(=O)Nc3cccc(Cl)c3)ccc2C(=O)N2CCCCC21 (stereo not given)	i	?	32µM*	3%
CC1=C[C@@H](CN2CCC(O)CC2)[C@H](C(C)C)C[C@H]1Cc1nnc(C(C)(C)C)o1	i	?	?	0%[70.6 µM]
CCC(CC)c1cc([C@H]2CN3CC[C@H]2C[C@@H]3CNC(=O)c2cc(OC)c(OC)c(OC)c2)nc(-c2ccncc2)n1	i	20µM*	28µM*	?
Cc1ccc(-c2cc3c(ccn3Cc3cccnc3)c(C3=CCOCC3)n2)cn1	i	?	45µM*	-1%[70.6 µM]
O=C(NCc1cccc(C(F)(F)F)c1)c1ccc2nnc(-c3ccc(Cl)cc3)n2c1	·	40µM*	45µM*	·
COc1cccc(-c2ccc(CN3CCCC(NC(=O)c4ccncc4)C3)cc2)c1 (stereo not given)	·	?	22µM*	·
CC1Oc2ccc(NC(=O)c3ccc(F)cc3F)cc2CN(CCc2ccccc2)C1=O (stereo not given)	i	-26%	?	3%
CC(C)C[C@@H]1N[C@H](C(=O)NCc2ccccc2Cl)Cc2c[nH]c3cccc1c23	i	32µM*	28µM*	-20%[70.6 µM]
Cc1nc(C)c(C(=O)N2CC(Oc3ccc(-c4noc(-c5ccccc5)n4)cc3)C2)s1	?	-12%	-17%	?
CC1=C[C@@H](CN)[C@H](C(C)C)C[C@H]1Cc1nc2ccccc2[nH]1	i	?	?	-17%[70.6 µM]
Cc1ccc(-c2nnc(C3CN(C(=O)Cc4ccccc4)CC34CCOCC4)o2)cc1 (stereo not given)	i	-15%	?	-2%
Cc1ccc(C(=O)N2CCC(n3cc(-c4nc(-c5ccccc5)no4)nn3)C2)cc1C (stereo not given)	32µM*	?	45µM*	2µM*
COCCCNC(=O)C1(C)CN(Cc2ccccc2)Cc2ccc(NCC(C)C)nc21 (stereo not given)	i	?	89µM*	5%[70.6 µM]
COc1ccc(-c2ccc(C(=O)N3CCC(NC(=O)c4ccccc4Cl)C3)cc2)nn1 (stereo not given)	·	-24%	-21%	·
CC1(C)[C@H](Cc2cc(COc3ccccc3)on2)C[C@@H]1NC(=O)C1CCCC1	i	?	?	?
COC(=O)CNC(=O)C1CCCN1C(=O)c1cccc(-c2cccnc2)c1 (stereo not given)	·	-20%	?	·
